A number with no mark means an inactive call.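 The calls were made as follows: active = MAPPIT score above the 99th percentile of random reference set scores in the same batch; inactive = at or below it.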
Tests used:
Test in all cases: MAPPIT interaction score (arbitrary units); higher = stronger binary interaction signal, active = hit call of the paper
Ass = details: MAPPIT configuration: N-N; pair source set: Curagen_high_conf
Protocol: (§1)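 MAPPIT in HEK293T cells: Drosophila bait and prey ORFs (from the FlyBi ORF collection) were co-transfected in quadruplicate, with two wells stimulated by erythropoietin. Interaction-dependent JAK-STAT activation was read out with a STAT-responsive firefly luciferase reporter. Positive calls use the 99th percentile of random reference set (RRS) scores within each batch […]. Batches Dvs01 and Dvs02 used the N-N configuration and Dvs04 the N-C configuration. Pairs come from FlyBi screens, CuraGen, DPiM, Finley Y2H, Lit-BM-16, Lit-BS-16 and RRS.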

Act57B = details: MAPPIT configuration: N-N; pair source set: screen_1
Protocol: as §1

Arts = details: MAPPIT configuration: N-N; pair source set: Finley_Y2H
Protocol: as §1

Pu = details: MAPPIT configuration: N-N; pair source set: screen_1
Protocol: as §1

Vinc = details: pair source set: Lit-BM-16
Protocol: as §1

Adar = details: MAPPIT configuration: N-N; pair source set: RRS
Protocol: as §1

Arc2 = details: MAPPIT configuration: N-N; pair source set: screen_1
Protocol: as §1

BEAF-32 = details: MAPPIT configuration: N-N; pair source set: screen_1
Protocol: as §1

Atx-1 = details: MAPPIT configuration: N-C; pair source set: screen_4
Protocol: as §1

Arv1 = details: MAPPIT configuration: N-C; pair source set: RRS
Protocol: as §1
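Also: HEK293T cells with Epo stimulation, STAT-responsive firefly luciferase reporter, fold induction versus unstimulated cells divided by the larger fold induction of two negative controls lacking either bait or prey.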

B1: Git (protein)
chain: MCFASSIIEAHRKLFIAPPDLDHSDPATPTISTRSKMPRGKSRLQTEVCGDCGAGDPSWASINRGILLCADCCSVHRSLGRHISIVKSLRQGNWEPSVLNFVNSLNAHGANSVWEHHLLDGSTNSTGGKHVPRWRKPTPKDALHPTKSDFIKAKHVNLTFVLKPSLQDDDDGNGSAGCLEQELSRQLHASVRTSNLETSLRFLVQGADPNYYHEDKLSTPLHMAAKFGQASQIEMLLIYGADVNALDGNGMTPLELARANNHNTIAERLLDAMYDVTDRIITFLGGKKPDHASGRHMIIPDANGADISEQLKIARGKLQLVPNKMFEELVMDLYDEVDRRECEAIWSTSTLNADHATVPFLPANPFLSATRNQGRQKLARFNRAEFTGLLTDVLVDAMRRQNMANLRPMDAPVAGHQSLQSLPYANNSMLLGSFEQGGHDPNLSDDEPIYDPVASDDDYAPVPPMAQQAIVHTPPRSANSHNEMETLRKQLNDYKSEINQLKNVVQMLSSENTQLKSKFSSASNNSVYDEPLRIDLSLSSPDTEHEPLSLPEGGTANGESGSSNDSSNQSTIKRPASMYERRLVPNVAKGNTDIRNTTSMYQMAGDGKPFGEEVKVRSDLVTRRLKELIRAMQPVPEDQKQSIAPHGELIRSAVTDLIALYANLPPNASDPSRETLKLLTRQNILIQHECENLQKAIEADDKQAIQKNTLEVRDCAFHIASAIKTLVLQFY
In the case of B1, the MAPPIT interaction score (Ass) is reported as -0.0648.

B2: CG12206 (protein)
chain: MAAITSNVSRLEPMRGISIIIESPEVATATPPPATTTATAEAEAATKQVAPTAKSNSNTEMSLKSQAAGMLLAFGDTAATAKDNLETSYDTAAKSTAAPETNKIYPQLLLRIGGEIAGATASAEAAASAATAAAATATSPTIISCNGEIAASQAAATAADTAATLQHNNTVKIQIESQGQQRTLGKQISVVKLNEGVEEMQQHMCYLVDTSGQYSPCETLDSGTGSDLENHPQQQQQPQQVRSPQLELHLQTTRLMVNEEADHKHSPLETPSPVPKRAYSLTDDSEECDESSNSSLSCDSLHSGGLLPTTLLRDIRFRERASGPLVTKINGRPLQFETDGYYTFHVREHENFRSFGSNSSTEYEAQHFTDEQPGEDFVGFRDIRTAGKLAGNSTIKSAKGTVRGVKNRVRNGVATFLQLQQPNVKNYMEKDVGKVVLYTTSMGIIRDTYAKCANVKKILRTLLIKFEERDIFMSVEYQQEMRERMQDETIRVPQLFVEGQLIGDANIVERLNESGELRQLLRPYKSIATAYTCQTCGGYRMLPCPACNGSKKSMHRNHFTAEFVALKCMNCDEVGLIKCPNC
B2 was tested, and the MAPPIT interaction score (Act57B) was 1.77.

B3: CAP (protein)
chain: MEPGTIPSPVSAPVAAPVTPSAVAAPVQVVSPAAVAPAPAAPIAVTPVAPPPTLASVQPATVTIPAPAPIAAASVAPVASVAPPVVAAPTPPAASPVSTPPVAVAQIPVAVSAPVAPPVAATPTPVAPIPVAAPVIATPPVAASAPTPAAVTPVVSPVIATPPVVPANTTVPVAAPVAAVPAAVPVVAPVLAPAVAPAVAPVVAETPAPPPVAEIPVATIPECVAPLIPEVSVVATKPLAAAEPVVVAPPATETPVVAPAAASPHVSVAPAVETAVVAPVSASTEPPVAAATLTTAPETPALAPVVAESQVAANTVVATPPTPAPEPETIAPPVVAETPEVASVAVAETTPPVVPPVAAESIPAPVVATTPVPATLAVTDPDVTASAVPELPPVIAPSPVPSAVAETPVDLAPPVLPPVAAEPVPAVVAEETPETPAPASAPVTIAALDIPEVAPVIAAPSDAPAEAPSAAAPIVSTPPTTASVPETTAPPAAVPTEPIDVSVLSEAAIETPVAPPVEVTTEVAVADVAPPEAAADLIIEPVEPPAPIPDLLEQTTSVPAVEAAESTSSPIPETSLPPPNEAVASPEVAVAPITAPEPIPEPEPSLATPTEPIPVEAPVVIQEAVDAVEVPVTETSTSIPETTVEYPVAEKVLDPAITEAPVTTQEPDVANINDGAPATEITTPAVEIVTAAAEVSDTAIPLIDPPVPQEIAVAEIPETETKPAEVIVEQSTIPIEAPVPEVSKYAEPVISEAPAAEVPITAGDNPDNTSVGISEVVPTIAEKAVEEVPTSEIPEQSSSPSDSVPVAKITPLLRDLQTTDVSLLAIAATLDAIGEKLKDQKARNQQVMDRLCEIEKILGPPKSN
With B3 the MAPPIT interaction score (Arts) was 0.381, the MAPPIT interaction score (Pu) was -0.205 and the MAPPIT interaction score (Vinc; MAPPIT configuration: N-C) was 2.37. For the same binder, the MAPPIT interaction score (Vinc; MAPPIT configuration: N-N) was 2.53.

B4: GstZ2 (protein)
chain: MSTNLCPNASSSDIQPILYSYWRSSCSWRVRIAMNLKEIPYDIKPISLIKSGGEQHCNEYREVNPMEQVPALQIDGHTLIESVAIMHYLEETRPQRPLLPQDVHKRAKVREIVEIICSGIQPLQNLIVLIHVGEEKKKEWAQHWITRGFRAVEKALSTSAGKYCVGDEISMADCCLVPQVFNARRFHVDLRPYPIILRIDRELESNPAFRAAHPSNQPDCPPELPNK
With B4 the MAPPIT interaction score (Adar) was 0.0763.

B5: Arc2 (protein)
chain: MTQMSDEQFRIFIETIKSLGPIKEEPPSKGSFSNCTVRFSGQRDHDAVDEFINAVETYKEVEGISDKDALKGLPLLFKSIAVVWWKGVRRDAKTWSDALQLLRDHFSPTKPSYQIYMEIFETKQSYDEVIDSFICKQRALLAKLPEGRHDEETELDFIYGLMQPKYRESIPRHEVKTFRELLDRGRTVERTRH
With B5 the MAPPIT interaction score (Arc2) was 6.05 (active).

B6: Sry-delta (protein)
chain: MDTCFFCGAVDLSDTGSSSSMRYETLSAKVPSSQKTVSLVLTHLANCIQTQLDLKPGARLCPRCFQELSDYDTIMVNLMTTQKRLTTQLKGALKSEFEVPESGEDILVEEVEIPQSDVETDADAEADALFVELVKDQEESDTEIKREFVDEEEEEDDDDDDEFICEDVDVGDSEALYGKSSDGEDRPTKKRVKQECTTCGKVYNSWYQLQKHISEEHSKQPNHICPICGVIRRDEEYLELHMNLHEGKTEKQCRYCPKSFSRPVNTLRHMRMHWDKKKYQCEKCGLRFSQDNLLYNHRLRHEAEENPIICSICNVSFKSRKTFNHHTLIHKENRPRHYCSVCPKSFTERYTLKMHMKTHEGDVVYGVREEAPADEQQVVEELHVDVDESEAAVTVIMSDNDENSGFCLICNTNFENKKELEHHLQFDHDVVLK
With B6 the MAPPIT interaction score (BEAF-32) was 4.3 (active).

B7: CG9132 (protein)
chain: MEYESVLIVKPEVFIYKIPPRASNRGYRAGDWNLKEPTWTGRMRLVAKGTAVVLKLEDKTSGALFANCPIDTYPGVAIEAVSDSSRYFVIRVQDDNGRSAFLGLGFGDRSDSFDLNVALQDHFKWVKNQEQIEKEKTEPKQELDLGFKEGETIKINMRITKKDGSEGSSRTGKNKGSSGVLPPPPGGLGKIAPPPAAAAANTTVRQSPGVSPAHRPAAGGSEWTDYASAGGNQGQQNSANANWVQF
B7 was tested, and the MAPPIT interaction score (Atx-1) was 2.48.

B8: Drak (protein)
chain: MFTEKGIFPIGDGLLDVDADRLKGLLVSCPDINEIYEVEQTPFARGKFAAVRRAIHKNTGSHFAAKFLKRRRRAQSSDKEIKHEIAVLMLCEGEDNIVNLNAVHETRSDTALLLELATGGELQTILDNEECLTEAQARHCMREVLKALKFLHDRSIAHLDLKPQNILLAGERIEDGLKLCDFGISRVVCEGINVREMAGTPDYVAPEVLQYEPLSLLTDIWSVGVLTYVLLSGFSPFGGDTKQETFLNISQCALTFPDNLFGGVSPVAIDFIRRALRIKPNDRMNATGCLDHIWLKDDCSLDRQIYLQPQSDAEEEEEEDVDDDVEDEEEEEQVEEEEEETQNVEEPTTEAPQQQQQPVQQHQLAKSGQIHSKPTHNGHHRANSGGSISKIPIATSKLQSTPSSETTTAIHTLTSNSNGHVHKPTQIVTPTRRASDSDKENTYTATFVKKPVATIQLGSSNGIEDATVVATLTLFPDAPTTPKVIRKTPTGESNGSATSVKALVKKFQLEDSSGSAVARRSGGAVTSSSGLHSPTTTSVRLNSIRRASEPLTTVYKKQTSQNGCSSTSNPSSSPGSSPTTSGSTATLLIHSQRLGNSTAPASHCVAVPATATATSSASSSNSSSGKSTSAAHHLHHHHMHHHHHHHHHHVVIAAKNAAAVAATNNLSLDQGIIC
For B8, the MAPPIT interaction score (Arv1) was 2.34.

Reference: the supplement of paper PMC10105736
